Source: PubChem BioAssay
Hits are enriched below; roughly 19% of the tested compounds scored in any of these assays.
TDP1 cell noCPT – qHTS for Inhibitors of human tyrosyl-DNA phosphodiesterase 1 (TDP1): qHTS in cells in absence of CPT | DT40 Tdp1-/- hTDP1 cells, no CPT, ATP luminescence, 48 h | hit rate 15% among 420,000 | Potency, µM (highest dose often 46.2 µM), without a hit: top-dose activity change, negative = growth inhibition, usual class: inhibitors; further: potency means the concentration at half of the fitted maximal effect; nearly all actives have a fitted effect of over 55% in size
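Stably hTDP1-transfected Tdp1-null chicken DT40 cells were treated with library compounds minus camptothecin and grown for at least 48 hr at 37 °C, after which cellular ATP was quantified by luminescence.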
TDP1 cell CPT – growth inhibition of DT40 Tdp1-/-;hTDP1 cells with camptothecin (screen for TDP1 inhibitors); chicken DT40 Tdp1-/-;hTDP1 cells + 20 nM CPT, ATP luminescence, 48 h; Potency, µM (top dose mostly 46.2 µM), for inactives: at the highest dose activity change, negative = growth inhibition, most hits filed as inhibitors; hit rate 12% among 420,000; further: potency means the concentration at half of the fitted maximal effect; nearly all actives have a fitted effect of over 55% in size
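Chicken DT40 Tdp1-/- cells complemented with human TDP1, 400 cells/well, exposed to compounds plus 20 nM camptothecin for at least 48 h at 37 C; viability read as ATP content by CellTiter-Glo luminescence.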
HT1080NT lethal – kills 2HG-producing HT-1080-NT fibrosarcoma cells; hit rate 1.6% among 360,000; Potency, µM (top dose mostly 46.1 µM), for the others: at the highest dose activity, negative = less viability, actives largely listed as cytotoxic; HT-1080-NT fibrosarcoma viability, CellTiter-Glo ATP luminescence, 48 h;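 further: NT is the 2HG producing partner of a matched IDH1 knockdown line; potency means the concentration at half of the fitted maximal effect; 0% = DMSO-treated cells and -100% = media-only wells without cells; nearly all actives have a fitted effect of over 55% in size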
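Viability by CellTiter-Glo luminescence after 48 h compound exposure at 37C of HT-1080-NT cells (750/well, RPMI, 5% FBS). % activity scaled between DMSO wells and medium-only wells, then curve-fitted and categorized by curve class.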
IL1B secr inh – inflammasome signaling inhibition, IL-1 beta readout; AID 743279; THP-1 LPS/ATP IL-1B secretion, AlphaLISA, 16 h; hits give low values; activity change, % at 57.5 µM; hit rate 4.7% among 360,000; in the data active means activity change below about -50%; inconclusive means mostly about -30% to -49%
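Secreted IL-1B measured by AlphaLISA bead assay after 16 h compound exposure of THP-1 cells; compounds (final up to 57.5 uM) added 1 h before LPS (250 ng/mL) and ATP (1.25 mM) stimulation; lower signal means less secretion.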
HT1080 IDH1KD tx – HT-1080 IDH1 knockdown cell toxicity (counter line) | HT-1080 IDH1 knockdown viability, ATP luminescence, 48 h | Potency, µM (doses to about 46.1 µM), inactives show at the top dose activity, negative = toxicity, actives largely listed as cytotoxic | hit rate 2% among 360,000 | AID 686971;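 further: potency means the concentration at half of the fitted maximal effect; 0% = DMSO wells and -100% = cell-free medium wells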
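Knockdown cells (IDH1KD HT-1080) received compounds 2 h after plating at 750 cells/well and were kept 48 h at 37 °C in 5% FBS RPMI. A CellTiter-Glo luminescence read gave % activity for curve fitting.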
* hit, by the source's call; u = inconclusive; x = no result shown; [ ] = dose if it differs, or a comment. Unless noted, the call rests on the fitted dose curve; in most records, active means well fitted curve in the direction sought with a large enough effect; inconclusive means small, poorly fitted or top-dose-only effect, or another doubt; inactive means no such curve, though single readings can be large; an effect the other way counts as inactive or inconclusive. Unless noted, on the % scale 0 is the no-effect control and ±100 the full control effect.

SMILES	TDP1 cell noCPT	TDP1 cell CPT	HT1080NT lethal	IL1B secr inh	HT1080 IDH1KD tx
CCCc1sc(N/N=C/c2ccccn2)nc1-c1ccc(F)cc1	4.6µM*	4.6µM*	2.8µM*	-100*	3.2µM*
COc1ccc(Cc2c(C3CCCCC3)nc3ccc(Cl)cn23)c(C)c1	u	-29%	-15%	0	-13%
Cc1ccccc1OCCn1cc(C(=S)N2CCCC2)c2ccccc21	u	u	-27%	-6	-14%
Cc1nnc(SCC(=O)O)s1	6%	14%	8%	7	3%
Cc1cc(C)cc(NC(=S)NCc2cccs2)c1	u	15µM*	-9%	0	-1%
Cc1ccccc1Nc1nnc(SCC(=O)N(C)C2CCS(=O)(=O)C2)s1 (centres undefined)	-5%	17%	16%	3	7%
O=C(/C=C/NNC(=O)c1ccccc1)c1ccc(Br)cc1	4.6µM*	3.3µM*	u	81	u
Nc1cccc(-n2nnnc2CN2CCOCC2)c1	16µM*	u	17%	-18	16%
COc1ccc(Cl)cc1NC(=O)Nc1ccc(Br)cn1	u	u	u	30	18µM*
CC1CN(c2ccc([N+](=O)[O-])cc2C#N)CC(C)O1 (centres undefined)	-7%	4%	10%	1	11%
C/C=C/c1ccc(OCC(=O)Nc2cc(Cl)ccc2-n2cncn2)c(OC)c1	u	u	-2%	-20	-12%
Cc1nc2sccn2c1-c1csc(NCc2ccccc2)n1	13µM*	16µM*	u	-73*	7%
CCOc1ccccc1N1CCN(C(=O)CN2C(=O)NC3(CCCC3)C2=O)CC1	-5%	-4%	16%	-1	8%
Cn1c2ccccc2c2cc(/C=C(\NC(=O)c3ccccc3)C(=O)O)ccc21	-9%	11%	-11%	18	-1%
Cc1scc(CN2CCN(c3ccccc3F)CC2)c1C	u	-27%	x	x	x
COc1ccc(C(=O)NN(C)c2nc(C(F)(F)F)nc3ccccc23)cc1	0.21µM*	0.18µM*	u	94	0.0065µM*
CCOc1ccc(-c2c(C(=O)N/N=C/c3ccsc3)nnn2-c2nonc2N)cc1	24%	-17%	u	0	u
S=C1NC[C@H](c2ccccc2)N1CC1CCCCC1	23µM*	21µM*	-1%	-5	7%
Cc1ccccc1CS(=O)(=O)c1ccc(C(=O)N2CCOCC2)cc1[N+](=O)[O-]	12µM*	u	0%	-88*	1%
O=C(COC(=O)c1ccccc1O)NC(=O)NCc1ccccc1	-8%	-28%	-8%	11	-2%
COc1ccc(N2CCN(CCNC(=O)Nc3ccc(C)c(Cl)c3)CC2)cc1	16µM*	23µM*	-23%	-30	u
OCC1(Cc2ccccc2C(F)(F)F)CCN(Cc2ccccc2)CC1	u	u	-24%	-61*	-13%
Cc1ccc(-n2cc(CN3CCC(CO)(Cc4cccc(C(F)(F)F)c4)CC3)cn2)cc1	21µM*	9.2µM*	23µM*	-112*	18µM*
Cn1c(=O)[nH]c(=O)c2[nH]c(N(Cc3ccccc3)Cc3ccccc3)nc21	15µM*	u	u	-14	u
Cc1c(C(=O)NCc2cccc(F)c2)sc2ncnc(NCC3CCCO3)c12 (centres undefined)	u	-8%[9.04 µM]	x	x	x
